# In PubChem BioAssay AID1159580 (chemical genetic matrix, 2015):
# Screen size: about 5,500 compounds; about 2,000 (36%) were called active. Not shown: some 18% with an inconclusive outcome. The list shows a part of the results. A number with no mark means an inactive call. Rule as the data show it: active = normalized growth mostly below about 0.91 (no sharp cut-off); inconclusive = no clear call, values can overlap the other calls; inactive = mostly above about 0.92.
# Assay: chemical genetic growth profiling, strain panel (AID 1159580);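 also: tested at 20 µM; growth read once vehicle control cultures reached saturation at 30 °C; 1 = growth at the plate median or of vehicle wells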
# Conditions: S. cerevisiae deletion strains, growth OD
# [1] = locus YAR019C, strain CDC15, stronger effect = lower value
# [2] = locus YBL105C, strain PKC1, stronger effect = lower value
# [3] = locus YBR135W, strain CKS1, stronger effect = lower value
# [4] = locus YBR136W, strain MEC1, stronger effect = lower value
# [5] = locus YBR160W, strain CDC28, stronger effect = lower value
# [6] = locus YDL017W, strain CDC7, stronger effect = lower value
# [7] = locus YDL028C, strain MPS1, stronger effect = lower value
# [8] = locus YDL101C, strain DUN1, stronger effect = lower value
# [9] = locus YDL108W, strain KIN28, stronger effect = lower value
# [10] = locus YDL132W, strain cdc53, stronger effect = lower value
# [11] = locus YDL214C, strain PRR2, stronger effect = lower value
# [12] = locus YDR052C, strain DBF4, stronger effect = lower value
# [13] = locus YDR226W, strain ADK1, stronger effect = lower value
# [14] = locus YDR477W, strain SNF1, stronger effect = lower value
# [15] = locus YER123W, strain YCK3, stronger effect = lower value
# [16] = locus YER133W, strain GLC7, stronger effect = lower value
# [17] = locus YFL009W, strain cdc4, stronger effect = lower value
# [18] = locus YFL029C, strain CAK1, stronger effect = lower value
# [19] = locus YFR003C, strain YPI1, stronger effect = lower value
# [20] = locus YFR019W, strain FAB1, stronger effect = lower value
# [21] = locus YFR028C, strain CDC14, stronger effect = lower value
# [22] = locus YGR040W, strain KSS1, stronger effect = lower value
# [23] = locus YGR052W, strain FMP48, stronger effect = lower value
# [24] = locus YGR092W, strain DBF2, stronger effect = lower value
# [25] = locus YHR030C, strain SLT2, stronger effect = lower value
# [26] = locus YHR079C, strain IRE1, stronger effect = lower value
# [27] = locus YHR082C, strain KSP1, stronger effect = lower value
# [28] = locus YHR205W, strain SCH9, stronger effect = lower value
# [29] = locus YIL147C, strain SLN1, stronger effect = lower value
# [30] = locus YJL095W, strain BCK1, stronger effect = lower value
# [31] = locus YJL128C, strain PBS2, stronger effect = lower value
# [32] = locus YJL157C, strain FAR1, stronger effect = lower value
# [33] = locus YJR016C, strain ILV3, stronger effect = lower value
# [34] = locus YJR066W, strain TOR1 (second series), stronger effect = lower value
# [35] = locus YJR066W, strain TOR1, stronger effect = lower value
# [36] = locus YKL048C, strain ELM1, stronger effect = lower value
# [37] = locus YKL067W, strain YNK1, stronger effect = lower value
# [38] = locus YKL101W, strain HSL1, stronger effect = lower value
# [39] = locus YKL193C, strain SDS22, stronger effect = lower value
# [40] = locus YKL203C, strain TOR2, stronger effect = lower value
# [41] = locus YLR113W, strain HOG1, stronger effect = lower value
# [42] = locus YLR133W, strain CKI1, stronger effect = lower value
# [43] = locus YLR403W, strain SFP1, stronger effect = lower value
# [44] = locus YML070W, strain DAK1, stronger effect = lower value
# [45] = locus YMR001C, strain CDC5, stronger effect = lower value
# [46] = locus YMR205C, strain PFK2 (second series), stronger effect = lower value
# [47] = locus YMR277W, strain FCP1, stronger effect = lower value
# [48] = locus YNL006W, strain LST8, stronger effect = lower value
# [49] = locus YNL020C, strain ARK1, stronger effect = lower value
# [50] = locus YNL161W, strain CBK1, stronger effect = lower value
# [51] = locus YNL183C, strain NPR1, stronger effect = lower value
# [52] = locus YNL207W, strain RIO2, stronger effect = lower value
# [53] = locus YNL222W, strain SSU72, stronger effect = lower value
# [54] = locus YNL307C, strain MCK1 (second series), stronger effect = lower value
# [55] = locus YOL078W, strain AVO1, stronger effect = lower value
# [56] = locus YOL136C, strain PFK27, stronger effect = lower value
# [57] = locus YOR061W, strain CKA2, stronger effect = lower value
# [58] = locus YOR119C, strain RIO1, stronger effect = lower value
# [59] = locus YOR231W, strain MKK1, stronger effect = lower value
# [60] = locus YOR329C, strain SCD5, stronger effect = lower value
# [61] = locus YPL031C, strain PHO85, stronger effect = lower value
# [62] = locus YPL153C, strain RAD53, stronger effect = lower value
# [63] = locus YPL204W, strain HRR25, stronger effect = lower value
# [64] = locus YPL209C, strain IPL1, stronger effect = lower value
# [65] = locus YPL256C, strain CLN2, stronger effect = lower value
# [66] = locus YPR025C, strain CCL1, stronger effect = lower value
# [67] = locus YPR106W, strain ISR1, stronger effect = lower value
# [68] = locus YPR111W, strain DBF20, stronger effect = lower value
# [69] = strain NNK1, stronger effect = lower value
# [70] = strain TSCII, stronger effect = lower value
smiles,measurement,setting,value
Cc1c(C)c(C)c(C(=O)c2ccc(N=Cc3cc(Cl)cc(Cl)c3O)cc2)c(C)c1C,normalized growth,[1],0.929
same,normalized growth,[2],0.934
same,normalized growth,[3],0.94
same,normalized growth,[4],0.925
same,normalized growth,[5],0.944
same,normalized growth,[6],0.926
same,normalized growth,[7],0.941
same,normalized growth,[8],0.949
same,normalized growth,[9],0.944
same,normalized growth,[10],0.926
same,normalized growth,[11],0.681 (active)
same,normalized growth,[12],0.904 (active)
same,normalized growth,"locus YDR054C, strain cdc34, stronger effect = lower value",0.918
same,normalized growth,[13],0.923
same,normalized growth,[14],0.573 (active)
same,normalized growth,[15],0.464 (active)
same,normalized growth,[16],0.527 (active)
same,normalized growth,[17],0.922
same,normalized growth,[18],0.932
same,normalized growth,[19],0.922
same,normalized growth,[20],0.625 (active)
same,normalized growth,[21],0.941
same,normalized growth,[22],0.63 (active)
same,normalized growth,[23],0.605
same,normalized growth,[24],0.239 (active)
same,normalized growth,[25],0.262 (active)
same,normalized growth,[26],0.338 (active)
same,normalized growth,[27],0.631
same,normalized growth,[28],0.509 (active)
same,normalized growth,[29],0.926
same,normalized growth,[30],0.233 (active)
same,normalized growth,[31],0.927
same,normalized growth,[32],0.503 (active)
same,normalized growth,[33],0.944
same,normalized growth,[34],0.6 (active)
same,normalized growth,[35],0.458 (active)
same,normalized growth,[36],0.55 (active)
same,normalized growth,[37],0.663 (active)
same,normalized growth,[38],0.735
same,normalized growth,[39],0.93
same,normalized growth,[40],0.662 (active)
same,normalized growth,[41],0.585 (active)
same,normalized growth,[42],0.523 (active)
same,normalized growth,[43],0.459 (active)
same,normalized growth,[44],0.502 (active)
same,normalized growth,[45],0.938
same,normalized growth,[46],0.645 (active)
same,normalized growth,[47],0.929
same,normalized growth,[48],0.938
same,normalized growth,[49],0.469 (active)
same,normalized growth,[50],0.925
same,normalized growth,[51],0.655
same,normalized growth,[52],0.937
same,normalized growth,[53],0.94
same,normalized growth,[54],0.503 (active)
same,normalized growth,[55],0.94
same,normalized growth,[56],0.382 (active)
same,normalized growth,[57],0.493 (active)
same,normalized growth,[58],0.663 (active)
same,normalized growth,[59],0.446 (active)
same,normalized growth,[60],0.921
same,normalized growth,[61],0.583 (active)
same,normalized growth,[62],0.504 (active)
same,normalized growth,[63],0.483 (active)
same,normalized growth,[64],0.925
same,normalized growth,[65],0.403 (active)
same,normalized growth,[66],0.937
same,normalized growth,[67],0.938
same,normalized growth,[68],0.941
same,normalized growth,[69],0.939
same,normalized growth,[70],0.925
CC(=O)c1ccc(Cl)c(N=Cc2cc(Cl)cc(Cl)c2O)c1,normalized growth,[1],0.94
same,normalized growth,[2],0.948
same,normalized growth,[3],0.953
same,normalized growth,[4],0.941
same,normalized growth,[5],0.937
same,normalized growth,[6],0.944
same,normalized growth,[7],0.91
same,normalized growth,[8],0.932
same,normalized growth,[9],0.935
same,normalized growth,[10],0.958
same,normalized growth,[11],0.303 (active)
same,normalized growth,[12],0.963
same,normalized growth,[13],0.948
same,normalized growth,[14],0.289 (active)
same,normalized growth,[15],0.151 (active)
same,normalized growth,[16],0.354 (active)
same,normalized growth,[17],0.928
same,normalized growth,[18],0.934
same,normalized growth,[19],0.933
same,normalized growth,[20],0.222 (active)
same,normalized growth,[21],0.939
same,normalized growth,[22],0.339 (active)
same,normalized growth,[23],0.253 (active)
same,normalized growth,[24],0.139 (active)
same,normalized growth,[25],0.159 (active)
same,normalized growth,[26],0.148 (active)
same,normalized growth,[27],0.227 (active)
same,normalized growth,[28],0.199 (active)
same,normalized growth,[29],0.926
same,normalized growth,[30],0.139 (active)
same,normalized growth,[31],0.9
same,normalized growth,[32],0.23 (active)
same,normalized growth,[33],0.967
same,normalized growth,[34],0.341 (active)
same,normalized growth,[35],0.175 (active)
same,normalized growth,[36],0.441 (active)
same,normalized growth,[37],0.227 (active)
same,normalized growth,[38],0.308 (active)
same,normalized growth,[39],0.941
same,normalized growth,[40],0.399 (active)
same,normalized growth,[41],0.192 (active)
same,normalized growth,[42],0.274 (active)
same,normalized growth,[43],0.186 (active)
same,normalized growth,[44],0.184 (active)
same,normalized growth,[45],0.936
same,normalized growth,[46],0.304 (active)
same,normalized growth,[47],0.92
same,normalized growth,[48],0.947
same,normalized growth,[49],0.247 (active)
same,normalized growth,[50],0.955
same,normalized growth,[51],0.246 (active)
same,normalized growth,[52],0.947
same,normalized growth,[53],0.923
same,normalized growth,[54],0.209 (active)
same,normalized growth,[55],0.926
same,normalized growth,[56],0.197 (active)
same,normalized growth,[57],0.198 (active)
same,normalized growth,[58],0.32 (active)
same,normalized growth,[59],0.123 (active)
same,normalized growth,[60],0.953
same,normalized growth,[61],0.269 (active)
same,normalized growth,[62],0.197 (active)
same,normalized growth,[63],0.247 (active)
same,normalized growth,[64],0.95
same,normalized growth,[65],0.197 (active)
same,normalized growth,[66],0.959
same,normalized growth,[67],0.952
same,normalized growth,[68],0.931
same,normalized growth,[69],0.948
same,normalized growth,[70],0.905
